The list is not random: actives were taken first. Their share in the collection is about 3.3%.
Vaccinia mCherry: inhibitors of vaccinia virus infection (mCherry reporter signal) | hit rate 0.63% among 310,000 | Potency, µM (highest dose often 36.5 µM), for the others: at the highest dose activity change, negative = inhibition, actives largely listed as inhibitors | Vaccinia virus mCherry reporter infection, fluorescence | AID 720579; calls by dose curve; tested in A549 cells; note: nearly all actives have a fitted effect of over 35% in size
HCV inhibitor: blocks hepatitis C virus; Huh7.5.1 HCVcc-Cre infection, luciferase reporter, 44 h; Potency, µM (doses to about 41.8 µM), inactives show at the top dose activity change, negative = inhibition, hits mostly inhibitors; hit rate 3.4% among 340,000; AID 651820; active = well fitted inhibition curve with a large enough effect; inconclusive = small, poorly fitted or top-dose-only effect, or another doubt; inactive = no such curve, though single readings can be large or run the other way
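Compounds are dispensed onto cells plated 4 h earlier at 1,000 per well, with HCVcc-Cre virus (about 0.5 moi) added next. Following 44 h of culture, luminescent signal is measured for 15 sec after 15 min with substrate at room temperature.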
VACV Venus inh: inhibitors of vaccinia virus (Venus reporter). Potency, µM (series often up to 36.5 µM), inactives show top-dose activity change, negative = inhibition, hits mostly inhibitors. hit rate 0.46% among 330,000. Vaccinia virus Venus reporter expression, fluorescence; calls by dose curve; tested in A549 cells; note: nearly all actives have a fitted effect of over 30% in size
* hit, by the source's call; i = inactive; ? = inconclusive; · = no result shown; [ ] = dose if it differs, or a comment. % is set by controls: 0 for no effect and ±100 for the full control effect; potency is the fitted concentration of half-maximal effect.

SMILES	Vaccinia mCherry	HCV inhibitor	VACV Venus inh
CCCOc1ccc(C(=O)NCC(c2ccc(OC)cc2)N2CCCCC2)cc1 (stereo not drawn)	-17.6%	·	-20.5%
CC(C)C(NC(=O)c1ccc(F)cc1)C(=O)N1CCOCC1 (stereo not drawn)	-8.8%	9.0%	-8.2%
O=C(C[C@@H]1C/C=C\CCC(=O)OC[C@H](Cc2ccccc2)NC1=O)N[C@@H](CO)Cc1ccccc1	?	-6.0%	-16.3%
COc1ccc(C#Cc2c[nH]c(=O)c3cncnc23)cc1OC	-12.0%	·	-27.2%
Cc1cccc2c(Nc3ccc4c(c3)OCO4)nc(CN3CCC(N4CCCCC4)CC3)nc12	i	·	-11.6%
Cc1ccc(-c2nnc(SCC(=O)Nc3ccc(S(=O)(=O)N4CCCCCC4)cc3)o2)cc1	-12.3%	-3.5%	-6.3%
C[C@]12CC[C@@H](O)C[C@@H]1CC[C@@H]1[C@@H]2CC[C@]2(C)C=CC[C@@H]12	i	·	-14.8%
CCOC(=O)/C(=C\c1ccc(OC(F)F)cc1)C1=Nn2c(nnc2-c2ccc(Cl)cc2)SC1	?	?	12.6µM*
Cc1c(C(=O)NCc2cccnc2)sc2nc(-c3ccccc3)cn12	i	1.6%	-23.7%
Cc1ccc(C)c(CN2C(=O)c3ccccc3S(=O)c3ccc(C(=O)N4CCN(c5ccccc5F)CC4)cc32)c1 (stereo not drawn)	?	·	-13.2%
Brc1ccc(-c2csc(N3CCOCC3)n2)cc1	·	11.2µM*	·
O=[N+]([O-])c1ccc(C=C2c3ccccc3-c3ccccc32)cc1	-15.0%	·	-7.4%
C[C@]12CCC3C(CCC4=CC(O)CC[C@@]43/C=N/O)C1(O)CCC2C1=CC(=O)OC1 (stereo partly drawn)	?	2.24µM*	0.316µM*
COc1cc(NC(=O)CN2C(=O)C(c3ccc(C)cc3)=NC23CCCCC3)cc(OC)c1	-20.2%	·	-18.8%
CCOC(=O)/C(=C/c1ccc(OC(F)F)cc1)C1=Nn2c(nnc2-c2ccc(Cl)cc2)SC1	?	?	11.2µM*
Cc1nc2ccc(N)cc2c(=O)n1Cc1ccc(Cl)cc1	-9.7%	-2.6%	-12.2%
O=C(Oc1nsnc1N1CCOCC1)N1CCCC1	·	1.3%	·
C=CCNC(=O)C1CCC(=O)N1S(=O)(=O)c1ccc(C)cc1 (stereo not drawn)	-11.5%	8.0%	-8.6%
N=c1c(C(=O)NC2CCCCC2)cc2c(=O)n3ccccc3nc2n1Cc1ccccc1	·	11.2µM*	·
COCC(=O)Nc1cc(C(=O)N2CCc3sccc3C2)c2c(c1)nc(-c1ccncc1)n2C	-14.5%	·	-11.4%
COC(=O)COc1cc(OCC(=O)OC)c2c(-c3ccccc3)cc(=O)oc2c1	·	1.3%	·
COc1cc(Br)cc(/C=N/NC(=O)Cc2ccccc2)c1O	?	12.6µM*	?
Cc1cc(N2CCN(c3ccc([N+](=O)[O-])c4cccnc34)CC2)c2ccccc2n1	-19.9%	-16.7%	-11.1%
C=CCOC1=CS(=O)(=O)N(Cc2ccc(Br)cc2)c2ccc(Br)cc21	?	20µM*	-14.6%
O=C1c2ccccc2NC(c2ccc(F)cc2)N1Cc1ccccc1 (stereo not drawn)	·	-7.0%	·
SMILES	Vaccinia mCherry	HCV inhibitor	VACV Venus inh
COc1ccc(C2C=C(C)Nc3ncnn32)cc1 (stereo not drawn)	·	2.0%	·
COc1cccc(CNC(=O)CSC2=Nc3ccccc3C3=NC(C)C(=O)N23)c1OC (stereo not drawn)	-16.1%	·	-0.9%
Cc1ccc(-n2c(SCc3nc(-c4ccc(Cl)cc4)no3)nnc2-c2ccncc2)cc1	-6.5%	·	1.5%
O=C1Nc2ccccc2S/C1=C/c1cccs1	-9.5%	6.31µM*	?
Cc1ccccc1C(=O)Nc1nnc(SCC(=O)NCc2ccco2)s1	·	7.0%	·
CCOC(=O)C1CCN(C(=O)Nc2ccc3nc(-c4ccco4)c(-c4ccco4)nc3c2)CC1	·	?	3.2%
Cc1ccnc2c1ccc1cccnc12	4.47µM*	2.24µM*	?
O=S(=O)(c1ccc(Cl)cc1)N1CCC(N2CCOCC2)CC1	·	-17.5%	·
O=C(/C=C/c1ccco1)Nc1ccc(Cl)c(S(=O)(=O)N2CCOCC2)c1	·	10µM*	·
CC(=O)N1CCN(CCS(=O)(=O)c2ccc(Br)cc2)CC1	17.8µM*	18.8%	?
CC(=O)Nc1ccc(S(=O)(=O)N2CCN=C2SCc2cccc(C)c2)cc1	-24.2%	?	-22.3%
CCCN1CNc2c(c(=O)[nH]c(=S)n2CCc2ccsc2)C1	-2.9%	·	-13.8%
CCOC(=O)C1(CC2CCCCO2)CCN(Cc2cc3ccccc3[nH]2)CC1 (stereo not drawn)	2.51µM*	?	?
COc1ccccc1NC(=O)C(=O)NCCC1CCCCN1S(=O)(=O)c1ccccc1 (stereo not drawn)	-25.0%	?	-25.6%
COC1CCN(C(=O)c2ccc(OC3CCN(CCc4ccccc4)CC3)cc2)CC1	4.9%	-4.3%	-1.7%
COc1ccc2nc(NC(=O)c3cccc(S(=O)(=O)N4CCOCC4)c3)sc2c1	-25.2%	-24.2%	-17.6%
O=C(CSc1nc2ccccc2s1)Nc1ccc(N2CCOCC2)c(Cl)c1	-15.1%	?	-11.6%
O=C(C[n+]1ccccc1)N/N=C/c1ccccc1C(F)(F)F	·	1.8%	·
CCOCCOc1cc(NCc2ccccc2)c2ncn(C(C)C)c2c1	-0.9%	?	-5.8%
COCC1CCCCN1C(=O)c1cc(COc2ccc3ncccc3c2)on1 (stereo not drawn)	·	-2.1%	·
O=C(Nc1nc2n(n1)C(c1ccc(F)cc1)C=C(c1ccccc1)N2)c1ccco1 (stereo not drawn)	-8.8%	·	-10.9%
NC(=O)c1nsc(C(=O)N(c2cccc(O)c2)C(C(=O)NC2CCCC2)c2ccc(Cl)cc2)c1N (stereo not drawn)	-3.3%	-19.1%	-6.0%
CCOC(=O)c1c(NC(=O)C2c3ccccc3Oc3ccccc32)sc(C(=O)N(CC)CC)c1C	·	7.08µM*	-28.4%
COC(=O)C1C(=O)C2=C(CC1C)NC(C)=C(C(=O)OCCOc1ccccc1)C2c1ccc(C)o1 (stereo not drawn)	-19.1%	12.6µM*	-4.7%
CC1CCC2(CC1)NC(=O)N(CC(=O)Nc1cccc(S(=O)(=O)N3CCCCC3)c1)C2=O (stereo not drawn)	·	25.1µM*	·
SMILES	Vaccinia mCherry	HCV inhibitor	VACV Venus inh
COc1ccccc1/C=C/c1nc(C#N)c(NC2CCCCC2)o1	-6.0%	·	-8.6%
CCc1nc(CN2CCCC(C(=O)c3ccc4c5c(cccc35)CC4)C2)c(C)[nH]1 (stereo not drawn)	-22.2%	10µM*	-12.6%
CS(=O)(=O)c1nc([N+](=O)[O-])nn1CCCc1ccccc1	-12.7%	?	-3.8%
CCN(C[C@H]1N[C@@](C)(C(=O)OC)[C@H]2C(=O)N(C)C(=O)[C@@H]12)C(=O)Nc1ccc(OC)cc1	-17.1%	2.51µM*	-8.3%
Cc1cc(Cl)ccc1C(O)c1ncc(-c2ccc3ccccc3c2)[nH]1 (stereo not drawn)	-16.2%	·	-6.7%
CC12CCC3C(CCC4(O)CC(O)CCC34C=O)C1(O)CCC2C1=CC(=O)OC1 (stereo not drawn)	?	?	1µM*
COc1ccc(N(CC(=O)Nc2ccc(S(=O)(=O)N3CCOCC3)cc2)S(=O)(=O)c2ccc(F)cc2)cc1	-28.1%	14.1µM*	-21.6%

Source: PubChem BioAssay
